Results filed as inconclusive are left out. Activity calls are given as the source filed them. Unless noted, the call rests on the fitted dose curve; in most records, active means well fitted curve in the direction sought with a large enough effect; inconclusive means small, poorly fitted or top-dose-only effect, or another doubt; inactive means no such curve, though single readings can be large; an effect the other way counts as inactive or inconclusive.

Test [1] deals with Luciferin 4-monooxygenase (Photinus pyralis) (UniProt P08659). Nature of the test: Biochemical firefly luciferase enzyme assay for NPC (AID 624030).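 Further: purified P. pyralis luciferase at 10 nM with luciferin and ATP substrate; 0% = DMSO and -100% = full luciferase inhibition by PTC124 control; nearly all actives have a fitted effect of over 70% in size.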 In a few lines: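 Direct inhibition of firefly luciferase enzyme (10 nM final, 50 mM Tris Acetate) assessed by luminescence within 5 minutes. Percent activity scaled between DMSO and PTC124 positive control, with concentration-effect curves classified by fit quality and response.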

Test [2] is described as follows: qHTS for Inhibitors of the Functional Ribonucleoprotein Complex (vRNP) of Lassa (LASV) Arenavirus: LASV Primary Screen - GLuc reporter signal (AID 1347082; calls by dose curve; tested in HEK293 reporter line; further: on the % scale 0 is the no-effect control and ±100 the full control effect; nearly all actives have a fitted effect of over 60% in size).
A short description of test [3]: qHTS for Inhibitors of the Functional Ribonucleoprotein Complex (vRNP) of Lassa (LASV) Arenavirus: Viability assay - alamar blue signal for LASV Primary Screen (AID 1347083; calls by dose curve; tested in HEK293 reporter line; further: on the % scale 0 is the no-effect control and ±100 the full control effect; nearly all actives have a fitted effect of over 80% in size).
Test [4] is described as follows: qHTS for Inhibitors of the Functional Ribonucleoprotein Complex (vRNP) of Lymphocytic Choriomeningitis Arenaviruses (LCMV): Viability assay - alamar blue signal for LCMV Primary Screen (AID 1347085; calls by dose curve; tested in HEK293 reporter line; further: on the % scale 0 is the no-effect control and ±100 the full control effect; nearly all actives have a fitted effect of over 80% in size). Background: In qHTS, concentration-response curves come from the screen itself.
Test [5] addresses Nucleoprotein (Lymphocytic choriomeningitis virus (strain Armstrong)) (UniProt P09992). Nature of the test: qHTS for Inhibitors of the Functional Ribonucleoprotein Complex (vRNP) of Lymphocytic Choriomeningitis Arenaviruses (LCMV): LCMV Primary Screen - GLuc reporter signal (AID 1347086; calls by dose curve; further: on the % scale 0 is the no-effect control and ±100 the full control effect; nearly all actives have a fitted effect of over 70% in size).
Test [6] deals with astro. In words: Drug repurposing screens with cells derived from glioblastoma tumor samples (AID 1345199). Further: nearly all actives have a fitted effect of over 40% in size. Further: potency means the concentration at half of the fitted maximal effect. To be noted: viability, ATP luminescence, 48 h; series mostly up to 45.9 µM. In a few lines:
(§1)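 Primary testing used CD133+ neurospheres from four GBM patients, seven concentrations, 48 h exposure and ATP-based viability; confirmation added three slower-growing patient lines.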

Test [7] is described as follows: qHTS Assay for Identifying Gametocytocidal Compounds (AID 743244).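 Further: on the % scale 0 is the no-effect control and ±100 the full control effect; actives lower the fluorescent signal which means gametocytes are killed.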 To be noted: P. falciparum 3D7 stage III-V gametocytes, alamarBlue, 72 h; max response: stronger effect = lower value. In a few lines:
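In this qHTS viability screen, late-stage 3D7 gametocytes are incubated with compound for 72 h, then with alamarBlue for 24 h; reduced resorufin fluorescence marks killing.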

Test [8] is described as follows: P-glycoprotein substrates identified in KB-8-5-11 adenocarcinoma cell line, qHTS therapeutic library screen (AID 1346987). Further: nearly all actives have a fitted effect of over 65% in size. Further: potency means the concentration at half of the fitted maximal effect. Put shortly:
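In this qHTS, P-gp-rich KB-8-5-11 cells received library compounds across a concentration range. Viability was quantified by luminescence after 72 h at 37 degree C.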

The nature of test [9]: Drug repurposing screens with cells derived from glioblastoma tumor samples (AID 1345199). Further: nearly all actives have a fitted effect of over 40% in size. Further: potency means the concentration at half of the fitted maximal effect. The settings on record: GBM patient neurospheres viability, ATP luminescence, 48 h; Potency: tumour line A; series mostly up to 45.9 µM. In a few lines: as §1
Test [10] in a line: P-glycoprotein substrates identified in KB-3-1 adenocarcinoma cell line, qHTS therapeutic library screen (AID 1346986).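 Further: potency means the concentration at half of the fitted maximal effect; potency is for cytotoxicity meaning loss of cell viability; nearly all actives have a fitted effect of over 60% in size.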 In a few lines:
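Dose-response cytotoxicity, KB-3-1 vs P-gp-high KB-8-5-11, no colchicine in assay medium. Read: CellTiter-Glo at 72 h.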

A short description of test [11]: Cytotoxicity counterscreen for inhibitors of SARS-CoV-2 cell entry (AID 1645845; calls by dose curve; further: potency means the concentration at half of the fitted maximal effect; nearly all actives have a fitted effect of over 50% in size). Put shortly: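 ATP-content luminescence (ATPLite 1step, 15 min RT) read after 48 h compound exposure of Expi293F cells stably expressing human ACE2; normalized to cells-only wells and media-only wells.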
The nature of test [12]: Primary qHTS for inhibitors of nuclear receptor binding SET domain protein 2 (NSD2) in an isogenic RCH-ACV NSD2 p.E1099K mutant (9B) (AID 1645876). Further: potency means the concentration at half of the fitted maximal effect; nearly all actives have a fitted effect of over 70% in size.
Test [13] addresses Glutathione peroxidase 1 (Homo sapiens) (UniProt P07203). In words: Primary qHTS Assay for Inhibitors of Recombinant Selenoprotein Glutathione Peroxidase 1 (GPX1) (AID 1845191). Further: nearly all actives have a fitted effect of over 65% in size. Put shortly: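 NADPH consumption tracked by fluorescence at 340/450 nm between t=0 and t=15 min, room temperature. Final mix: 10 nM GPX1, 100 nM glutathione reductase, 1 mM GSH, 0.5 mM NADPH, 0.5 mM cumene hydroperoxide, 0.01% BSA; 30 min compound–enzyme preincubation.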

The target in test [14] is Phospholipid hydroperoxide glutathione peroxidase GPX4 (Homo sapiens) (UniProt P36969). In words: Primary qHTS Assay for Inhibitors of Recombinant Selenoprotein Glutathione Peroxidase 4 (GPX4) (AID 1845192). Further: on the % scale 0 is the no-effect control and ±100 the full control effect; nearly all actives have a fitted effect of over 65% in size. Put shortly: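 NADPH consumption followed by fluorescence at 340/450 nm, t=0 and after 15 min at room temperature. Reaction started with cumene hydroperoxide (0.5 mM final) after 30 min compound–GPX4 preincubation; final 200 nM GPX4, 100 nM GR, 1 mM GSH, 0.5 mM NADPH.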

A short description of test [15]: qHTS drug screen for cell cycle checkpoint inhibitors in PARPi-resistant BRCA-mutant ovarian cancer cell lines. (AID 1963452; calls by dose curve). The settings on record: PEO1/OlaR viability, CellTiter-Glo luminescence, 96 h, stronger effect = lower value. In a few lines: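 PEO1, PEO4 and PEO1/OlaR ovarian cancer cells, 600 per well, exposed 96 h at 37C to a dilution series. Viability read by CellTiter-Glo luminescence, normalized to DMSO and empty wells; activity summarized as Z-AUC.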

Test [16] deals with Zika virus NS2B-NS3 protease (unlinked complex). Nature of the test: Primary screen GU Rhodamine qHTS for Zika virus inhibitors: Unlinked NS2B-NS3 protease assay (AID 1347159). Further: on the % scale 0 is the no-effect control and ±100 the full control effect; nearly all actives have a fitted effect of over 60% in size. In a few lines:
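Buffer 10 mM Tris-HCl pH 8.0, 0.01% Tween 20. Unlinked protease 25 nM; compound preincubation 15 min, RT, protected from light. Substrate Rhod110, 1.5 microM; ~15% conversion in 15 min.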

In test [17] the test system is Zika virus NS2B-NS3 protease (linked construct). Nature of the test: Primary screen NINDS Rhodamine qHTS for Zika virus inhibitors (AID 1347160). Further: on the % scale 0 is the no-effect control and ±100 the full control effect; nearly all actives have a fitted effect of over 55% in size. Put shortly:
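Aprotinin served as in-plate control. Conditions: 25 nM linked NS2B-NS3, pH 8.0 Tris buffer, titrated compounds, 15 min preincubation and 15 min reaction with 1.5 microM Rhod110 substrate at room temperature.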

Test [18] has as its target Calcium and integrin-binding protein 1 (Homo sapiens) (UniProt Q99828). Nature of the test: Primary qHTS for Identification of Calcium Integrin Binding Protein 1 (CIB1) Competitor (AID 1508620).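 Further: GST tagged CIB1 binding a fluorescein labelled alphaIIb integrin peptide tracer; top concentration of the series differs between compounds; on the % scale 0 is the no-effect control and ±100 the full control effect.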 In a few lines: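 CIB1-GST (1 uM final) and compound incubated 15 min at room temperature before adding FITC-alphaIIb peptide tracer (100 nM final). Competition for binding read by fluorescence polarization (ex 480, em 540) after another 15 min at room temperature.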

Test [19] addresses Cytochrome P450 2D6 (Homo sapiens) (UniProt P10635). In words: Cytochrome P450 family 2 subfamily D member 6 (CYP2D6) small molecule antagonists: luciferase biochemical (cell-free) qHTS assay (AID 1645840; active means well fitted curve in the direction sought with a large enough effect in the repeat runs; an effect the other way counts as inactive or inconclusive; further: potency means the concentration at half of the fitted maximal effect; nearly all actives have a fitted effect of over 55% in size). In a few lines: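 P450-Glo CYP2D6 system: proluciferin substrate converted by enzyme to luciferin, read by luminescence proportional to activity. Enzyme-substrate mix with compound 10 min at room temperature, then NADPH regeneration 1 h before detection reagent.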

For test [20], the target named is Cytochrome P450 2C9 (Homo sapiens) (UniProt P11712). Nature of the test: Cytochrome P450 family 2 subfamily C member 9 (CYP2C9) small molecule antagonists: luciferase biochemical (cell-free) qHTS assay (AID 1645842; active means well fitted curve in the direction sought with a large enough effect in the repeat runs; an effect the other way counts as inactive or inconclusive; further: potency means the concentration at half of the fitted maximal effect; nearly all actives have a fitted effect of over 55% in size). In a few lines:
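P450-Glo CYP2C9 system: proluciferin substrate with enzyme in mix containing 0.4% BSA, 10 min at room temperature, then NADPH regeneration solution added and incubated 1 h at 37C. Detection reagent stopped reaction; luminescence read after 20 min as RLU.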

Test [21] is described as follows: Primary qHTS for inhibitors of nuclear receptor binding SET domain protein 2 (NSD2) in an RCH-ACV wild type WT cells (2C) (AID 1645877). Further: potency means the concentration at half of the fitted maximal effect; nearly all actives have a fitted effect of over 70% in size.
The nature of test [22]: Primary fluorescence-based thiol-reactive (MSTI) qHTS assay for identification of artifact compounds. (AID 1845221).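 Further: thiol-reactive compounds lower the probe fluorescence signal; nearly all actives have a fitted effect of over 65% in size.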 Put shortly:
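Probe: MSTI 4 uM, PBS pH 7.4, 2% DMSO. Incubation 1 h, RT, light-protected. Readout fluorescence 525/598 nm.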

Test [23] has as its system Nanoluciferase (engineered Oplophorus gracilirostris luciferase). In words: Primary Nanoluciferase (NLuc) qHTS assay for identification of artifact compounds. (AID 1845222).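 Further: NLuc secreted into diluted conditioned medium of S16 cells; 0% = DMSO and -100% = no enzyme.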 In a few lines:
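NLuc from S16 cell medium (1:55) plus test compounds, 15 min, room temperature. Luminescence after Nano-Glo (1:100) addition, 5 min.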

A short description of test [24]: Primary redox qHTS assay for identification of artifact compounds. (AID 1845223).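 Further: 0% = DMSO and 100% = reference compound.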 In a few lines:
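Redox-cycling detection via DTT (250 uM final) oxidation coupled to Amplex Red (25 uM)/HRP (250 mU/mL) in HBSS. 15 min preincubation plus 30 min after DTT, room temperature. Ex/Em 525/598 nm; 4-parameter Hill fit against DMSO and 10 uM DA3003.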

In test [25] the test system is HeLa. In words: Primary qHTS to identify gynecologic anti-cancer compounds using libraries of approved drugs and bioactive compounds (AID 1345084). Further: on the % scale 0 is the no-effect control and ±100 the full control effect; nearly all actives have a fitted effect of over 55% in size. To be noted: Gynecologic cancer cell panel viability, ATPlite luminescence, 48 h; series mostly up to 57.5 µM. In a few lines:
(§2)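 Cell viability after 48 h drug treatment, ATPlite luminescence readout; five doses.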

The subject of test [26] is Tov-21-G. The description is as above. The settings on record: Gynecologic cancer cell panel viability, ATPlite luminescence, 48 h; series mostly up to 57.5 µM. In a few lines: as §2
In general terms: ATP-based viability assays read luminescence as a measure of living cells.

Chain of Phospholipid hydroperoxide glutathione peroxidase GPX4 (Homo sapiens) (P36969 whole entry, looked up): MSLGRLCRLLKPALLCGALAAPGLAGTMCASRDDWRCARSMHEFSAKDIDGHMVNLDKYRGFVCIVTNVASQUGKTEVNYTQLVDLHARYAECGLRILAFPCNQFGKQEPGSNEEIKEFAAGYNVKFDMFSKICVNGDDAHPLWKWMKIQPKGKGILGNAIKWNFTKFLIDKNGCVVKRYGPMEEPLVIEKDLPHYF
Chain of Glutathione peroxidase 1 (Homo sapiens) (P07203 whole entry, looked up): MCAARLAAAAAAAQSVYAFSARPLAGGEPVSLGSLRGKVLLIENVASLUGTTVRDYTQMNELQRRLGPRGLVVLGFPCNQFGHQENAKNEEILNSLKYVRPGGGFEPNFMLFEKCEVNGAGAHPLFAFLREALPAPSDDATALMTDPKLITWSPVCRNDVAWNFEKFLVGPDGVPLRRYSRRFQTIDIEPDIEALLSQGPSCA
Chain of Luciferin 4-monooxygenase (Photinus pyralis) (P08659 whole entry, looked up): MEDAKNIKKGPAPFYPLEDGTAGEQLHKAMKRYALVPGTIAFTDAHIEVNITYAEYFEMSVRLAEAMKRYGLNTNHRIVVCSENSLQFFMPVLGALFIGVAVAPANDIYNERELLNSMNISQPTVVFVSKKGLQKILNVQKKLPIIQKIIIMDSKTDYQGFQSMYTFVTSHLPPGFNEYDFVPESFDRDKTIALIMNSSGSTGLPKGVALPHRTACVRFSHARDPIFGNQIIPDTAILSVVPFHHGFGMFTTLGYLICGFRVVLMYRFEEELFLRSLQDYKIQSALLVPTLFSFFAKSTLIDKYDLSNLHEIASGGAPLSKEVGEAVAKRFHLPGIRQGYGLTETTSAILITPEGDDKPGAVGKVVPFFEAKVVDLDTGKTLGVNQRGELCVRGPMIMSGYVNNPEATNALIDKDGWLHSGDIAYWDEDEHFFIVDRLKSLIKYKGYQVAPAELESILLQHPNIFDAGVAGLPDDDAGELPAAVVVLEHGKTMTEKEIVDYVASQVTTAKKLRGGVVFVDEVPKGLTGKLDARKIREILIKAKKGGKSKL
Chain of Calcium and integrin-binding protein 1 (Homo sapiens) (Q99828 whole entry, looked up): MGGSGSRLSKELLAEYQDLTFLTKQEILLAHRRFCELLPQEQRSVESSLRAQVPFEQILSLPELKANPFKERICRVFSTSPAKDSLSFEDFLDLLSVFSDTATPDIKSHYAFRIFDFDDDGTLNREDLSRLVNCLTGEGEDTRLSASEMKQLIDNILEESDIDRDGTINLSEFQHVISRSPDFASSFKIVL
Chain of Nucleoprotein (Lymphocytic choriomeningitis virus (strain Armstrong)) (P09992 whole entry, looked up): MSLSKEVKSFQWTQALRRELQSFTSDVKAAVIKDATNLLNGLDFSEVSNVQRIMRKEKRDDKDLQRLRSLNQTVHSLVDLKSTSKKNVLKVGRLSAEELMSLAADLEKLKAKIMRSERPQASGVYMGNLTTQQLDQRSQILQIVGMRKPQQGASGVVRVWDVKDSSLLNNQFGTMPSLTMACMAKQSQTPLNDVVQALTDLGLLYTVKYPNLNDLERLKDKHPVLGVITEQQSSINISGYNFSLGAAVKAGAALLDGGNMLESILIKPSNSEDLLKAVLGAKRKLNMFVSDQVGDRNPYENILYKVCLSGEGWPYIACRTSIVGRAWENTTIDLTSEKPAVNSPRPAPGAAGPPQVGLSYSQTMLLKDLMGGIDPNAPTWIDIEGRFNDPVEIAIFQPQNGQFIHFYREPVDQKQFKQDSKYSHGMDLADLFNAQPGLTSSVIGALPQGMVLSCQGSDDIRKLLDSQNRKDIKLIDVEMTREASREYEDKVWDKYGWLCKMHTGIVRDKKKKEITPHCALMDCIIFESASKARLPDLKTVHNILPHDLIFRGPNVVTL
Chain of Cytochrome P450 2D6 (Homo sapiens) (P10635 whole entry, looked up): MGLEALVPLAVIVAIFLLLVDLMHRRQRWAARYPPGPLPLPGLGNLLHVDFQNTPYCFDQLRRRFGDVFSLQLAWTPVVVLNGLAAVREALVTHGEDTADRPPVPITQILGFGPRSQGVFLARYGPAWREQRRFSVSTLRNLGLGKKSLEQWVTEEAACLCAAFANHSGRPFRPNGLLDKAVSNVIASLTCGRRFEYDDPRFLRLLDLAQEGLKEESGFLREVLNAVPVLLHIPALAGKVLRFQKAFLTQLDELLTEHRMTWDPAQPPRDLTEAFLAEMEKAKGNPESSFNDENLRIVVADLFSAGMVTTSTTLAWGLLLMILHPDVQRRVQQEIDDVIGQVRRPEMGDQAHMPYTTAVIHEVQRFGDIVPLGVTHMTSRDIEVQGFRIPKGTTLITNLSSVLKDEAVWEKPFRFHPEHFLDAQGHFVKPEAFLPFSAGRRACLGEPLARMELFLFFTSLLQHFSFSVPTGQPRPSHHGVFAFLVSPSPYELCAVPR
Chain of Cytochrome P450 2C9 (Homo sapiens) (P11712 whole entry, looked up): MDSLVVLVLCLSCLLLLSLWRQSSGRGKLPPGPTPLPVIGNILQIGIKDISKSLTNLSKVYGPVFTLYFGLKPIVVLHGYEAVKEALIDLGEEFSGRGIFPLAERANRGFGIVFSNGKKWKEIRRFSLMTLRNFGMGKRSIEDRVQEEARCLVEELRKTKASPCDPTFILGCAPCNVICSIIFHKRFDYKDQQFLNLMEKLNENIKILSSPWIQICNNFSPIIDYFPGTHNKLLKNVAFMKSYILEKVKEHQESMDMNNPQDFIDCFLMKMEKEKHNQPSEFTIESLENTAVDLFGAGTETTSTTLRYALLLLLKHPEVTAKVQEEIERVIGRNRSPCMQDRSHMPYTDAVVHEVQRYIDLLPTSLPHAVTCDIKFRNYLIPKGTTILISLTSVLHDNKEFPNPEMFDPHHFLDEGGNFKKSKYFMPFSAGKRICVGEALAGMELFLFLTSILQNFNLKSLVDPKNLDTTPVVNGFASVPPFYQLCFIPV

In the case of `CCCCCc1cc(O)c2c(c1)OC(C)(C)c1ccc(C)cc1-2`, the Potency result in test [1], in test [2], in [3], in [4] and in [5] was “inactive” in each case. Further, in test [6], the Potency was 22.4 µM (active).

For `C[C@@H]1[C@H]2Cc3ccc(O)cc3[C@]1(C)CCN2C`, the max response in [7] is -6.63% (inactive). Moreover, the Potency entry in [8], in test [9] and in [6] was “inactive” in each case.

Regarding `O=C(NCCCNc1nc(Nc2ccc(N3CCOCC3)cc2)ncc1C1CC1)C1CCC1`, the Potency in [10] is 10.3 µM (active); in [8], 11.6 µM (active); in test [11], 22.4 µM (active); in test [12], 5.25 µM (active). Moreover, the Potency result in test [13] and in test [14] was “inactive” throughout. Besides, the Z-AUC in [15] is 0.0288 (inactive); in [15] (measured here: PEO1 parental Z-AUC), -0.267; in test [15] (measured here: PEO4 Z-AUC), -0.524.

For `CN(C(=O)CN1C(=O)COc2cc(Cl)c(Cl)cc21)[C@@H](CN1CCCC1)c1ccc(-c2cccc(C(N)=O)c2)cc1`, the Potency entry in test [16], in [17], in [18], in test [13], in test [14] and in test [22] was “inactive” throughout. The Potency entry in test [23], in [24], in test [25] and in test [26] was “inactive” throughout. In addition, the Potency in [19] is 16.9 µM (active); in test [20] it was 13.5 µM (active); in [12] it was 8.17 µM (active); in [21] it was 7.28 µM (active).

Source of the values: PubChem BioAssay (NCATS).
